In all, about 5,500 compounds went through this assay and about 2,000 (36%) were called active. Inconclusive results (about 18%) are left out. Cut-off read from the data, not from the text of the source: active = normalized growth mostly below about 0.91 (no sharp cut-off); inconclusive = no clear call, values can overlap the other calls; inactive = mostly above about 0.92. This is one part of the list.
Test: chemical genetic growth profiling, strain panel (AID 1159580);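 note: tested at 20 µM; growth read once vehicle control cultures reached saturation at 30 °C; 1 = growth at the plate median or of vehicle wells; lower values mean less growth of the strain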
Settings: growth OD

Measured: normalized growth

COC1=CC(C)[C@@H]2C[C@H]3OC(=O)C[C@H]4C(C)=C(OC)C(=O)C([C@@]34C)[C@@]2(C)C1=O (some centres undefined)
inactive: S. cerevisiae deletion strains, locus YKL009W, strain mrt4, stronger effect = lower value 1.01 | S. cerevisiae deletion strains, locus YKL068W, stronger effect = lower value 1 | S. cerevisiae deletion strains, locus YKL085W, strain MDH1 (second series), stronger effect = lower value 1 | S. cerevisiae deletion strains, locus YKL085W, strain MDH1, stronger effect = lower value 1 | S. cerevisiae deletion strains, locus YKL160W, strain elf1, stronger effect = lower value 1 | S. cerevisiae deletion strains, locus YKL190W, strain CNB1, stronger effect = lower value 1.01 | S. cerevisiae deletion strains, locus YKR001C, strain vps1, stronger effect = lower value 0.986 | S. cerevisiae deletion strains, locus YKR026C, strain gcn3, stronger effect = lower value 0.96 | S. cerevisiae deletion strains, locus YKR091W, strain srl3, stronger effect = lower value 0.967 | S. cerevisiae deletion strains, locus YLL001W, strain dnm1, stronger effect = lower value 0.969 | S. cerevisiae deletion strains, locus YLL026W, stronger effect = lower value 0.985 | S. cerevisiae deletion strains, locus YLL041C, strain sdh2, stronger effect = lower value 0.983 | S. cerevisiae deletion strains, locus YLR027C, strain aat2, stronger effect = lower value 0.992 | S. cerevisiae deletion strains, locus YLR039C, strain RIC1, stronger effect = lower value 1.06 | S. cerevisiae deletion strains, locus YLR058C, strain SHM2, stronger effect = lower value 1.02 | S. cerevisiae deletion strains, locus YLR102C, strain apc9, stronger effect = lower value 1.02 | S. cerevisiae deletion strains, locus YLR113W, strain HOG1, stronger effect = lower value 1.03 | S. cerevisiae deletion strains, locus YLR221C, strain rsa3, stronger effect = lower value 1.01 | S. cerevisiae deletion strains, locus YLR258W, strain gsy2, stronger effect = lower value 0.968 | S. cerevisiae deletion strains, locus YLR262C, strain YPT6 (second series), stronger effect = lower value 0.991 | S. cerevisiae deletion strains, locus YLR262C, strain YPT6, stronger effect = lower value 1.16 | S. cerevisiae deletion strains, locus YLR268W, strain sec22, stronger effect = lower value 1.04 | S. cerevisiae deletion strains, locus YLR320W, strain mms22, stronger effect = lower value 0.975 | S. cerevisiae deletion strains, locus YLR330W, strain CHS5, stronger effect = lower value 1.01 | S. cerevisiae deletion strains, locus YLR342W, strain FKS1 (second series), stronger effect = lower value 1.01 | S. cerevisiae deletion strains, locus YLR342W, strain FKS1, stronger effect = lower value 0.976 | S. cerevisiae deletion strains, locus YLR357W, strain rsc2, stronger effect = lower value 0.942 | S. cerevisiae deletion strains, locus YLR370C, strain arc18, stronger effect = lower value 0.978 | S. cerevisiae deletion strains, locus YLR371W, strain rom2, stronger effect = lower value 1.02 | S. cerevisiae deletion strains, locus YLR384C, strain iki3, stronger effect = lower value 0.967 | S. cerevisiae deletion strains, locus YLR418C, strain cdc73, stronger effect = lower value 1 | S. cerevisiae deletion strains, locus YML016C, strain PPZ1, stronger effect = lower value 1.01 | S. cerevisiae deletion strains, locus YML032C, strain rad52, stronger effect = lower value 1.01 | S. cerevisiae deletion strains, locus YML120C, strain ndi1, stronger effect = lower value 0.99 | S. cerevisiae deletion strains, locus YML124C, strain tub3, stronger effect = lower value 1.01 | S. cerevisiae deletion strains, locus YMR058W, strain fet3, stronger effect = lower value 0.976 | S. cerevisiae deletion strains, locus YMR078C, strain ctf18, stronger effect = lower value 1.03 | S. cerevisiae deletion strains, locus YMR125W, strain sto1, stronger effect = lower value 0.975 | S. cerevisiae deletion strains, locus YMR129W, stronger effect = lower value 0.987 | S. cerevisiae deletion strains, locus YMR205C, strain PFK2, stronger effect = lower value 0.946 | S. cerevisiae deletion strains, locus YMR223W, strain ubp8, stronger effect = lower value 1.01 | S. cerevisiae deletion strains, locus YMR231W, strain pep5, stronger effect = lower value 0.973 | S. cerevisiae deletion strains, locus YMR263W, strain SAP30, stronger effect = lower value 1.02 | S. cerevisiae deletion strains, locus YMR307W, strain GAS1, stronger effect = lower value 1.17 | S. cerevisiae deletion strains, locus YNL067W, strain RPL9B, stronger effect = lower value 1.03 | S. cerevisiae deletion strains, locus YNL071W, strain lat1, stronger effect = lower value 0.987 | S. cerevisiae deletion strains, locus YNL153C, strain GIM3, stronger effect = lower value 1.02 | S. cerevisiae deletion strains, locus YNL183C, strain NPR1, stronger effect = lower value 0.988 | S. cerevisiae deletion strains, locus YNL209W, strain ssb2, stronger effect = lower value 1 | S. cerevisiae deletion strains, locus YNL233W, strain BNI4, stronger effect = lower value 1.03 | S. cerevisiae deletion strains, locus YNL248C, strain rpa49, stronger effect = lower value 1.01 | S. cerevisiae deletion strains, locus YNL250W, strain rad50, stronger effect = lower value 1.03 | S. cerevisiae deletion strains, locus YNL271C, strain bni1, stronger effect = lower value 1.01 | S. cerevisiae deletion strains, locus YNL298W, strain CLA4, stronger effect = lower value 1.02 | S. cerevisiae deletion strains, locus YNL307C, strain MCK1, stronger effect = lower value 1.01 | S. cerevisiae deletion strains, locus YNL322C, strain KRE1 (second series), stronger effect = lower value 0.988 | S. cerevisiae deletion strains, locus YNL322C, strain KRE1, stronger effect = lower value 1 | S. cerevisiae deletion strains, locus YNR049C, strain mso1, stronger effect = lower value 0.973 | S. cerevisiae deletion strains, locus YNR052C, strain pop2, stronger effect = lower value 1.01 | S. cerevisiae deletion strains, locus YOL006C, strain TOP1, stronger effect = lower value 1.08 | S. cerevisiae deletion strains, locus YOL012C, strain htz1 2.07 | S. cerevisiae deletion strains, locus YOL147C, strain pex11, stronger effect = lower value 1 | S. cerevisiae deletion strains, locus YOR001W, strain rrp6, stronger effect = lower value 0.993 | S. cerevisiae deletion strains, locus YOR061W, strain CKA2, stronger effect = lower value 1.01 | S. cerevisiae deletion strains, locus YOR069W, strain VPS5, stronger effect = lower value 1.01 | S. cerevisiae deletion strains, locus YOR070C, strain gyp1, stronger effect = lower value 0.987 | S. cerevisiae deletion strains, locus YOR080W, strain dia2, stronger effect = lower value 0.977 | S. cerevisiae deletion strains, locus YOR083W, strain WHI5, stronger effect = lower value 1.01 | S. cerevisiae deletion strains, locus YOR106W, strain vam3, stronger effect = lower value 0.992 | S. cerevisiae deletion strains, locus YOR136W, strain idh2, stronger effect = lower value 1.01 | S. cerevisiae deletion strains, locus YOR144C, strain elg1, stronger effect = lower value 1.01 | S. cerevisiae deletion strains, locus YOR184W, strain ser1, stronger effect = lower value 1.02 | S. cerevisiae deletion strains, locus YOR231W, strain MKK1, stronger effect = lower value 1.04 | S. cerevisiae deletion strains, locus YOR265W, strain rbl2, stronger effect = lower value 0.982 | S. cerevisiae deletion strains, locus YOR270C, strain vph1, stronger effect = lower value 0.975 | S. cerevisiae deletion strains, locus YOR290C, strain snf2, stronger effect = lower value 0.903 | S. cerevisiae deletion strains, locus YOR316C, strain cot1, stronger effect = lower value 1.01 | S. cerevisiae deletion strains, locus YPL051W, strain arl3, stronger effect = lower value 1 | S. cerevisiae deletion strains, locus YPL078C, strain atp4, stronger effect = lower value 0.996 | S. cerevisiae deletion strains, locus YPL106C, strain sse1, stronger effect = lower value 0.978 | S. cerevisiae deletion strains, locus YPL240C, strain hsp82, stronger effect = lower value 0.987 | S. cerevisiae deletion strains, locus YPL241C, strain CIN2, stronger effect = lower value 1.01 | S. cerevisiae deletion strains, locus YPL256C, strain CLN2, stronger effect = lower value 1.01 | S. cerevisiae deletion strains, locus YPR119W, strain clb2, stronger effect = lower value 1.01 | S. cerevisiae deletion strains, locus YPR141C, strain kar3, stronger effect = lower value 1.01 | S. cerevisiae deletion strains, locus YPR163C, strain tif3, stronger effect = lower value 1.01 | S. cerevisiae deletion strains, locus YPR167C, strain met16, stronger effect = lower value 1 | S. cerevisiae deletion strains, strain wtn01, stronger effect = lower value 1.01 | S. cerevisiae strains, strain wild type, stronger effect = lower value 1.01
